{"source": "the supplement of paper PMC11738630", "test_system": "Salmonella enterica serovar Typhimurium 14028s", "experiment": "approximate change in surviving CFU after surface colonization relative to water-only control (log10 CFU/mL change); higher = more surviving bacteria (less inhibition of surface colonization)", "settings": "not stated (Biolog proprietary concentration), surface: plastic 96-well plate, 20-24 h at 25 °C"}
{"compound": "O=C(O)[C@@H]1CCCN1", "note": "[L-Proline]", "values": [{"measurement": "approximate change in surviving CFU (log10)", "setting": "Biolog plate: PM1, Biolog well: A8", "result": 0.107}, {"measurement": "approximate change in surviving CFU (log10)", "setting": "Biolog plate: PM3, Biolog well: B9", "result": 0.0858}]}
{"compound": "N[C@H](CC(=O)O)C(=O)O", "note": "[D-Aspartic Acid]", "values": [{"measurement": "approximate change in surviving CFU (log10)", "setting": "Biolog plate: PM1, Biolog well: D2", "result": 1.01}, {"measurement": "approximate change in surviving CFU (log10)", "setting": "Biolog plate: PM3, Biolog well: C5", "result": 0.816}]}
{"compound": "CC(N)=O", "note": "[Acetamide]", "values": [{"measurement": "approximate change in surviving CFU (log10)", "setting": "Biolog plate: PM2, Biolog well: G1", "result": -0.365}, {"measurement": "approximate change in surviving CFU (log10)", "setting": "Biolog plate: PM3, Biolog well: E4", "result": -1.76}]}
{"compound": "O=c1ccn([C@@H]2O[C@H](CO)[C@@H](O)[C@H]2O)c(=O)[nH]1", "note": "[Uridine]", "values": [{"measurement": "approximate change in surviving CFU (log10)", "setting": "Biolog plate: PM1, Biolog well: D12", "result": 1.74}, {"measurement": "approximate change in surviving CFU (log10)", "setting": "Biolog plate: PM3, Biolog well: F11", "result": -0.236}]}
{"compound": "CC[C@H](C)[C@H](N)C(=O)O", "note": "[L-Isoleucine]", "values": [{"measurement": "approximate change in surviving CFU (log10)", "setting": "Biolog plate: PM2, Biolog well: G9", "result": 0.794}, {"measurement": "approximate change in surviving CFU (log10)", "setting": "Biolog plate: PM3, Biolog well: B4", "result": -0.0429}]}
{"compound": "Cc1cn([C@H]2C[C@H](O)[C@@H](CO)O2)c(=O)[nH]c1=O", "note": "[Thymidine]", "values": [{"measurement": "approximate change in surviving CFU (log10)", "setting": "Biolog plate: PM1, Biolog well: C12", "result": 1.5}, {"measurement": "approximate change in surviving CFU (log10)", "setting": "Biolog plate: PM3, Biolog well: F9", "result": -0.193}]}
{"compound": "NC(=O)CC[C@H](N)C(=O)O", "note": "[L-Glutamine]", "values": [{"measurement": "approximate change in surviving CFU (log10)", "setting": "Biolog plate: PM1, Biolog well: E1", "result": 0.322}, {"measurement": "approximate change in surviving CFU (log10)", "setting": "Biolog plate: PM3, Biolog well: B1", "result": -0.0429}]}
{"compound": "NC(=O)C[C@H](N)C(=O)O", "note": "[L-Asparagine]", "values": [{"measurement": "approximate change in surviving CFU (log10)", "setting": "Biolog plate: PM1, Biolog well: D1", "result": 0.944}, {"measurement": "approximate change in surviving CFU (log10)", "setting": "Biolog plate: PM3, Biolog well: A9", "result": 0.451}]}
{"compound": "CC(C)C[C@H](N)C(=O)O", "note": "[L-Leucine]", "values": [{"measurement": "approximate change in surviving CFU (log10)", "setting": "Biolog plate: PM2, Biolog well: G10", "result": 0.451}, {"measurement": "approximate change in surviving CFU (log10)", "setting": "Biolog plate: PM3, Biolog well: B5", "result": -0.236}]}
{"compound": "NCC(=O)O", "note": "[Glycine]", "values": [{"measurement": "approximate change in surviving CFU (log10)", "setting": "Biolog plate: PM2, Biolog well: G5", "result": 0.494}, {"measurement": "approximate change in surviving CFU (log10)", "setting": "Biolog plate: PM3, Biolog well: B2", "result": 0.15}]}
{"compound": "N[C@@H](CCO)C(=O)O", "note": "[L-Homoserine]", "values": [{"measurement": "approximate change in surviving CFU (log10)", "setting": "Biolog plate: PM2, Biolog well: G7", "result": 0.923}, {"measurement": "approximate change in surviving CFU (log10)", "setting": "Biolog plate: PM3, Biolog well: C11", "result": 0.365}]}
{"compound": "NCCc1ccc(O)cc1", "note": "[Tyramine]", "values": [{"measurement": "approximate change in surviving CFU (log10)", "setting": "Biolog plate: PM1, Biolog well: H4", "result": 0.537}, {"measurement": "approximate change in surviving CFU (log10)", "setting": "Biolog plate: PM3, Biolog well: E3", "result": -1.37}]}
{"compound": "O=C(O)CO", "note": "[Glycolic Acid]", "values": [{"measurement": "approximate change in surviving CFU (log10)", "setting": "Biolog plate: PM1, Biolog well: F9", "result": 0.736}, {"measurement": "approximate change in surviving CFU (log10)", "setting": "Biolog plate: PM2, Biolog well: E9", "result": 0.644}]}
{"compound": "O=c1[nH]cnc2c1ncn2[C@@H]1O[C@H](CO)[C@@H](O)[C@H]1O", "note": "[Inosine]", "values": [{"measurement": "approximate change in surviving CFU (log10)", "setting": "Biolog plate: PM1, Biolog well: F12", "result": 1.65}, {"measurement": "approximate change in surviving CFU (log10)", "setting": "Biolog plate: PM3, Biolog well: F12", "result": -0.365}]}
{"compound": "C[C@@H](O)[C@H](N)C(=O)O", "note": "[L-Threonine]", "values": [{"measurement": "approximate change in surviving CFU (log10)", "setting": "Biolog plate: PM1, Biolog well: G4", "result": 1.03}, {"measurement": "approximate change in surviving CFU (log10)", "setting": "Biolog plate: PM3, Biolog well: B11", "result": -0.129}]}
{"compound": "CC(C)[C@H](N)C(=O)O", "note": "[L-Valine]", "values": [{"measurement": "approximate change in surviving CFU (log10)", "setting": "Biolog plate: PM2, Biolog well: H4", "result": 0.15}, {"measurement": "approximate change in surviving CFU (log10)", "setting": "Biolog plate: PM3, Biolog well: C2", "result": -0.386}]}
{"compound": "N[C@@H](CO)C(=O)O", "note": "[L-Serine]", "values": [{"measurement": "approximate change in surviving CFU (log10)", "setting": "Biolog plate: PM1, Biolog well: G3", "result": 1.07}, {"measurement": "approximate change in surviving CFU (log10)", "setting": "Biolog plate: PM3, Biolog well: B10", "result": 0.107}]}
{"compound": "NCCC[C@H](N)C(=O)O", "note": "[L-Ornithine]", "values": [{"measurement": "approximate change in surviving CFU (log10)", "setting": "Biolog plate: PM2, Biolog well: H1", "result": 0.708}, {"measurement": "approximate change in surviving CFU (log10)", "setting": "Biolog plate: PM3, Biolog well: C12", "result": 0.172}]}
{"compound": "O=C(CO)[C@@H](O)[C@H](O)[C@H](O)CO", "note": "[D-Fructose]", "values": [{"measurement": "approximate change in surviving CFU (log10)", "setting": "Biolog plate: PM1, Biolog well: C7", "result": 2.4}]}
{"compound": "CSCC[C@H](N)C(=O)O", "note": "[L-Methionine]", "values": [{"measurement": "approximate change in surviving CFU (log10)", "setting": "Biolog plate: PM2, Biolog well: G12", "result": 0.365}, {"measurement": "approximate change in surviving CFU (log10)", "setting": "Biolog plate: PM3, Biolog well: B7", "result": -0.88}]}
{"compound": "C[C@H](N)C(=O)O", "note": "[L-Alanine]", "values": [{"measurement": "approximate change in surviving CFU (log10)", "setting": "Biolog plate: PM1, Biolog well: G5", "result": 0.987}, {"measurement": "approximate change in surviving CFU (log10)", "setting": "Biolog plate: PM3, Biolog well: A7", "result": 0.129}]}
{"compound": "N[C@@H](Cc1c[nH]cn1)C(=O)O", "note": "[L-Histidine]", "values": [{"measurement": "approximate change in surviving CFU (log10)", "setting": "Biolog plate: PM2, Biolog well: G6", "result": 1.01}, {"measurement": "approximate change in surviving CFU (log10)", "setting": "Biolog plate: PM3, Biolog well: B3", "result": 0.279}]}
{"compound": "N=C(N)NCCC[C@H](N)C(=O)O", "note": "[L-Arginine]", "values": [{"measurement": "approximate change in surviving CFU (log10)", "setting": "Biolog plate: PM2, Biolog well: G4", "result": 0.966}, {"measurement": "approximate change in surviving CFU (log10)", "setting": "Biolog plate: PM3, Biolog well: A8", "result": 0.236}]}
{"compound": "O=C1CC[C@@H](C(=O)O)N1", "note": "[L-Pyroglutamic Acid]", "values": [{"measurement": "approximate change in surviving CFU (log10)", "setting": "Biolog plate: PM2, Biolog well: H3", "result": -0.0858}, {"measurement": "approximate change in surviving CFU (log10)", "setting": "Biolog plate: PM3, Biolog well: D3", "result": -0.258}]}
{"compound": "CC(=O)N[C@H]1C(O)O[C@H](CO)[C@H](O)[C@@H]1O", "note": "(stereo partly drawn) [N-Acetyl-D-Galactosamine]", "values": [{"measurement": "approximate change in surviving CFU (log10)", "setting": "Biolog plate: PM2, Biolog well: B1", "result": 0.622}, {"measurement": "approximate change in surviving CFU (log10)", "setting": "Biolog plate: PM3, Biolog well: E12", "result": -0.129}]}
{"compound": "Nc1ncnc2c1ncn2[C@@H]1O[C@H](CO)[C@@H](O)[C@H]1O", "note": "[Adenosine]", "values": [{"measurement": "approximate change in surviving CFU (log10)", "setting": "Biolog plate: PM1, Biolog well: E12", "result": 0.622}, {"measurement": "approximate change in surviving CFU (log10)", "setting": "Biolog plate: PM3, Biolog well: F3", "result": 0.751}]}
{"compound": "N[C@@H](CC(=O)O)C(=O)O", "note": "[L-Aspartic Acid]", "values": [{"measurement": "approximate change in surviving CFU (log10)", "setting": "Biolog plate: PM1, Biolog well: A7", "result": 0.644}, {"measurement": "approximate change in surviving CFU (log10)", "setting": "Biolog plate: PM3, Biolog well: A10", "result": 0.451}]}
{"compound": "N[C@H](CO)C(=O)O", "note": "[D-Serine]", "values": [{"measurement": "approximate change in surviving CFU (log10)", "setting": "Biolog plate: PM1, Biolog well: B1", "result": 1.14}, {"measurement": "approximate change in surviving CFU (log10)", "setting": "Biolog plate: PM3, Biolog well: C8", "result": 0.279}]}
{"compound": "NCCCCN", "note": "[Putrescine]", "values": [{"measurement": "approximate change in surviving CFU (log10)", "setting": "Biolog plate: PM2, Biolog well: H8", "result": 0.322}, {"measurement": "approximate change in surviving CFU (log10)", "setting": "Biolog plate: PM3, Biolog well: D11", "result": -0.3}]}
